USP10 inh: inhibitors of human USP10 deubiquitinase. Ubiquitin carboxyl-terminal hydrolase 10 (Homo sapiens), Q14694. purified USP10, Ub-rhodamine fluorescence, 60 min. inhibition, % at 20 µM. actives 1.1% (n = 47,000). AID 1645856, 2021
Target sequence (Q14694 whole entry, looked up): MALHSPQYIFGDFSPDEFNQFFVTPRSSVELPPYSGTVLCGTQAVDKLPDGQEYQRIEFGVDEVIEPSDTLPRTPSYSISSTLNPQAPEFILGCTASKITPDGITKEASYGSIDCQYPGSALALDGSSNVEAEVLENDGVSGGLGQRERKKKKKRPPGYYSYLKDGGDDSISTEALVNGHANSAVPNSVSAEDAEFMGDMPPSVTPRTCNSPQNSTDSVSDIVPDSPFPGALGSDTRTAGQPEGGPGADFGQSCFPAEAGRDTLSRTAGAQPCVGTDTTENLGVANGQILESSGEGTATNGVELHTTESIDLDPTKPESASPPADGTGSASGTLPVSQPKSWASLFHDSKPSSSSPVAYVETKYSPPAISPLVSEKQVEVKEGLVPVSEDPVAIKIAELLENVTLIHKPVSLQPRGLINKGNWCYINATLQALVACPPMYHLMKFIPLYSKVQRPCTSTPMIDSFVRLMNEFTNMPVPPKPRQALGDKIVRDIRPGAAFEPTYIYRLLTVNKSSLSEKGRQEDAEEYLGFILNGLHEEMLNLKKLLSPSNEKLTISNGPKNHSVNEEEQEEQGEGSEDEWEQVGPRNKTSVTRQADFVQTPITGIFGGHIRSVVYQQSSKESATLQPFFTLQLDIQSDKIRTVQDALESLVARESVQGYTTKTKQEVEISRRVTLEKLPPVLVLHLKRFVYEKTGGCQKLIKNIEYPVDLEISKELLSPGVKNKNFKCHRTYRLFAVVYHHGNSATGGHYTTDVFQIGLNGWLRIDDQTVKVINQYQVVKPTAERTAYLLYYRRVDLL
OTUD3 block: inhibitors of human OTUD3 deubiquitinase. OTU domain-containing protein 3 (Homo sapiens), Q5T2D3. purified OTUD3, Ub-rhodamine fluorescence, 2 h. inhibition, % at 25 µM. actives 0.7% (n = 47,000). AID 1645858, 2021
USP8 block: inhibitors of human USP8 deubiquitinase | Ubiquitin carboxyl-terminal hydrolase 8 (Homo sapiens), P40818 | purified USP8, Ub-rhodamine cleavage fluorescence, 30 min | inhibition, % at 20 µM | actives 4.2% (n = 47,000)
UCHL1 inh: inhibitors of human UCHL1 deubiquitinase; inhibition, % at 20 µM; actives 0.2% (n = 47,000); purified UCHL1, Ub-rhodamine cleavage fluorescence; Ubiquitin carboxyl-terminal hydrolase isozyme L1 (Homo sapiens), P09936; AID 1645859, 2021
USP7 inh: inhibitors of human USP7 deubiquitinase. purified USP7, Ub-rhodamine cleavage fluorescence. AID 1645854, 2021. actives 0.3% (n = 47,000). inhibition, % at 20 µM
USP28 block: inhibitors of human USP28 deubiquitinase | purified USP28, Ub-rhodamine cleavage fluorescence, 30 min | inhibition, % at 25 µM | actives 3% (n = 47,000) | AID 1645857, 2021
* = called active by the depositor. Shown are actives, neighbours in structure and some others; about 6.8% of the full set was active somewhere. No stated cut-off is given here; in the data, active means inhibition above about 30%; inactive means the rest.

Results for CC(=O)Nc1ccc(C(=O)NCc2ccccc2F)c(N2CCCCC2)c1 ?
USP10 inh: 0; OTUD3 block: -16; USP8 block: -17; UCHL1 inh: 0; USP7 inh: -49; USP28 block: 37*

How did COc1cc(OC)c(C(=O)OCC(=O)Nc2ccccc2Oc2ccccc2)cc1OC do in these assays?
USP10 inh: 0; OTUD3 block: 9; USP8 block: 21; UCHL1 inh: 1; USP7 inh: -8; USP28 block: 26

What do the screens show for `COc1ccc(NS(=O)(=O)c2ccc(NC(=O)Nc3ccc(Cl)cc3)cc2)cc1`?
USP10 inh: 29; OTUD3 block: 13; USP8 block: 21; UCHL1 inh: 5; USP7 inh: 16; USP28 block: 42*

What do the screens show for `Nc1c(-c2nc(-c3ccccc3Cl)no2)nnn1-c1ccc(Cl)cc1`?
USP10 inh: 60*; OTUD3 block: 4; USP8 block: 94*; UCHL1 inh: 12; USP7 inh: 56*; USP28 block: 20

What do the screens show for `COc1ccc(CCC(=O)Nc2ccc3nc(N4CCN(c5ncccn5)CC4)cc(C)c3c2)cc1`?
USP10 inh: 14; OTUD3 block: 7; USP8 block: 36*; UCHL1 inh: 0; USP7 inh: 1; USP28 block: 16

What do the screens show for `O=C(CSc1nnc2n1CCCCC2)Nc1ccc2[nH]c(=O)[nH]c2c1`?
USP10 inh: 0; OTUD3 block: -6; USP8 block: -22; UCHL1 inh: -2; USP7 inh: 0; USP28 block: 33*

What do the screens show for `COc1ccc(NC(=O)c2ccc(S(C)(=O)=O)cc2Cl)cc1`?
USP10 inh: 1; OTUD3 block: -2; USP8 block: 5; UCHL1 inh: 0; USP7 inh: 0; USP28 block: 46*

What do the screens show for `COc1ccc(/C=C/C(=O)Nc2ccc3nc(N4CCN(c5ncccn5)CC4)cc(C)c3c2)cc1`?
USP10 inh: 16; OTUD3 block: -3; USP8 block: 88*; UCHL1 inh: -4; USP7 inh: 2; USP28 block: 0

What do the screens show for `COc1ccc(OC)c(NC(=O)c2cnc(NCc3ccccc3F)nc2C)c1`?
USP10 inh: -2; OTUD3 block: -12; USP8 block: 33*; UCHL1 inh: 1; USP7 inh: -15; USP28 block: -2

Results for CC(C)CC(NC(=O)c1ccc(Cl)cc1)C(=O)OCC(=O)NC(c1ccccc1)c1ccccc1 (centres undefined) ?
USP10 inh: -4; OTUD3 block: -11; USP8 block: 7; UCHL1 inh: 1; USP7 inh: -5; USP28 block: -8

Results for O=C(Nc1c2c(nn1-c1ccc([N+](=O)[O-])cc1)CSC2)c1c(F)cccc1F ?
USP10 inh: 34*; OTUD3 block: 20; USP8 block: 0; UCHL1 inh: 4; USP7 inh: 0; USP28 block: 5

How did Cc1sc2c(c1C)C(=O)NC(c1ccc(-c3ccc(F)cc3)o1)N2 (centres undefined) do in these assays?
USP10 inh: -3; OTUD3 block: -26; USP8 block: 0; UCHL1 inh: -45; USP7 inh: -15; USP28 block: -53

Results for O=C(OC1CSc2nc3ccccc3n2C1)c1ccc([N+](=O)[O-])o1 (centres undefined) ?
USP10 inh: 40*; OTUD3 block: 5; USP8 block: 64*; UCHL1 inh: 11; USP7 inh: -38; USP28 block: -2

How did Cc1nc(C2CCNCC2)nc2c1CC(=O)N2CCc1ccccc1 do in these assays?
USP10 inh: -1; OTUD3 block: 14; USP8 block: 1; UCHL1 inh: 1; USP7 inh: 3; USP28 block: 11

How did O=C(Nc1nc2c(s1)CCCC2)c1cn(-c2ccccc2)nc1-c1ccccc1 do in these assays?
USP10 inh: 7; OTUD3 block: 5; USP8 block: 28; UCHL1 inh: 9; USP7 inh: -9; USP28 block: 11

Results for Cc1ccccc1CNC(=O)c1c(O)c2cnn(Cc3ccccc3)c2[nH]c1=O ?
USP10 inh: 1; OTUD3 block: -18; USP8 block: 20; UCHL1 inh: -4; USP7 inh: 0; USP28 block: -17

Results for CCc1ccccc1N(C)C(=O)c1cc2c(=O)n(CC)c3ccccc3n2n1 ?
USP10 inh: 3; OTUD3 block: 3; USP8 block: 0; UCHL1 inh: 3; USP7 inh: 2; USP28 block: 3

Results for Cc1ccc(NC(=O)CC(NCc2ccccc2)C(=O)O)cc1Cl (centres undefined) ?
USP10 inh: 0; OTUD3 block: 10; USP8 block: 15; UCHL1 inh: -1; USP7 inh: 0; USP28 block: 13

Results for O=C(NCc1ccccc1Cl)C1CCn2c(nc3ccccc32)C1 (centres undefined) ?
USP10 inh: -3; OTUD3 block: -2; USP8 block: -1; UCHL1 inh: -2; USP7 inh: -4; USP28 block: -2

Results for COc1ccc(NC(=O)Cn2c(=O)n(CC(=O)NCc3ccc(C)cc3)c(=O)c3sccc32)cc1OC ?
USP10 inh: 13; OTUD3 block: 32*; USP8 block: 1; UCHL1 inh: 11; USP7 inh: 9; USP28 block: 70*

What do the screens show for `NS(=O)(=O)c1ccc(CCNc2ncnc3c2c(-c2ccccc2)cn3-c2ccc(Br)cc2)cc1`?
USP10 inh: 9; OTUD3 block: -169; USP8 block: 19; UCHL1 inh: 5; USP7 inh: 9; USP28 block: 16

How did Cc1ccccc1NC(=O)Cn1c(C)nc2c(c1=O)CCN(Cc1ccccc1)C2 do in these assays?
USP10 inh: -14; OTUD3 block: -6; USP8 block: 49*; UCHL1 inh: -1; USP7 inh: -3; USP28 block: -3

Results for Cc1ccc(C(=O)O)cc1NC(=O)C(Sc1cccc(NC(=O)c2ccccc2C)c1)c1ccccc1 (centres undefined) ?
USP10 inh: 37*; OTUD3 block: 49*; USP8 block: 27; UCHL1 inh: 2; USP7 inh: -6; USP28 block: 55*

How did c1ccc(CSc2ccc3nnc(-c4ccncc4)n3n2)nc1 do in these assays?
USP10 inh: -3; OTUD3 block: 1; USP8 block: -169; UCHL1 inh: -3; USP7 inh: -2; USP28 block: 8

Results for CC(=O)Nc1nc2c(s1)CCc1ccccc1-2 ?
USP10 inh: 2; OTUD3 block: 0; USP8 block: 5; UCHL1 inh: 0; USP7 inh: 0; USP28 block: 39*

Screening results as filed in PubChem.
